Screening results as filed in PubChem BioAssay.
TRPV1 ag: activates the human vanilloid receptor TRPV1; Q8NER1; activation, % at 8.33 µM; actives 0.19% (n = 320,000); TRPV1-expressing cells, Fluo-8 calcium influx, agonist mode; AID 540275; in the data active means activation above about 80%; inconclusive means between about 30% and that limit; further: 0% is about no effect
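Cells expressing TRPV1 were dye-loaded with Fluo-8 and read kinetically: 10 s baseline, 3 min after compound (agonist portion), then 2 min after EC20 capsaicin (allosteric enhancer portion). Calcium-bound dye fluorescence at 480/520 nm.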
TRPV1 PAM: enhances activation of the human vanilloid receptor TRPV1. Q8NER1. TRPV1-expressing cells, Fluo-8 calcium influx, capsaicin EC20 potentiation. potentiation, % at 8.33 µM. actives 0.02% (n = 320,000). AID 540277; in the data active means potentiation above about 80%; inconclusive means between about 30% and that limit; further: 0% is about no effect
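Cells expressing TRPV1 were dye-loaded with Fluo-8 and read kinetically: 10 s baseline, 3 min after compound (agonist portion), then 2 min after EC20 capsaicin (allosteric enhancer portion). Calcium-bound dye fluorescence at 480/520 nm.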
TRPML1 inh: human mucolipin-1 channel inhibition; TRPML1-inducible cells, Ca2+ dye fluorescence, FDSS; hits give low values; inhibition of EC80 agonist-evoked calcium signal; actives 0.02% (n = 390,000); activity change, negative = inhibition, % (no concentration beside the values); AID 624415; in the data active means activity change below about -50%; inconclusive means between about -30% and that limit;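 further: stimulus is agonist 54-4 at its EC80 concentration; on the % scale 0 is the no-effect control and ±100 the full control effect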
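Calcium fluorescence in TRPML1-DL cells induced overnight with Tet: a 110 s read after compound pin addition, then a 110 s antagonist read after challenge with 54-4 at 4 uM final (EC80).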
TRHR enhancer-1: allosterically enhances the human TRH receptor; actives 0.66% (n = 360,000); enhancement, % at 2 µM; TRHR cells, fluo-8 calcium fluorescence, EC20 TRH enhancement; in the data active means enhancement above about 30%; further: 0% is about no effect
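Enhancer read-out: after compound pinning and an initial kinetic agonist-mode read, an EC20 of TRH (10 nM final) was injected and fluo-8 calcium signal (Ex 480/Em 530) followed at 1 s/cycle for 100 cycles in TRHR-expressing cells.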
TRPML1 agonist: agonists of human TRPML1 channel; activation, % (concentration not given with the values); actives 0.12% (n = 410,000); TRPML1-expressing cells, Ca2+ dye fluorescence, FDSS; AID 624414; Q9GZU1; in the data active means activation above about 50%; inconclusive means mostly about 30% to 49%; further: 0% is about no effect
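Tetracycline-induced TRPML1-DL cells are seeded and incubated overnight before loading with a no-wash Ca2+ dye and quencher. Agonist activity is taken from the 110 s fluorescence read following compound pin-transfer on an FDSS, before EC80 54-4 challenge.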
TRHR agonist-1: TRH receptor (human) agonism; TRHR cells, calcium flux fluo-8, FDSS agonist mode; activation, % at 2 µM; actives 0.18% (n = 360,000); AID 493084; in the data active means activation above about 30%; further: 0% is about no effect
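Steps: seed TRHR cells overnight; add fluo-8 no-wash Ca dye, RT 30 min–1.5 h; record 10 s baseline; pin-transfer compounds; monitor fluorescence 1 cycle/s for the agonist window. Calcium increases flag candidate agonists.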
TRHR enhancer-2: confirmation of human TRH receptor allosteric enhancers; shares compounds with TRHR enhancer-1; TRH receptor cell assay, enhancer confirmation qHTS; activity change, negative = inhibition, % at 46.1 µM; 970 tested, under 10 active; AID 493076;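 further: compound effect scored on response to added TRH at EC20 of 10 nM; 0% is about no effect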
TRHR agonist-2: confirmation of human TRH receptor agonists; actives 8% (n = 970); TRHR-expressing cells, agonist activation read-out; shares compounds with TRHR enhancer-1; AID 493078; Potency, µM (titrated, usually from 46.1 µM), without a hit: top-dose activation, most hits filed as activators; further: potency means the concentration at half of the fitted maximal effect; 0% is about no effect; nearly all actives have a fitted effect of over 75% in size
* hit, by the source's call; ? = inconclusive; / = no result given. This is a sample that favours compounds with a hit; in the whole collection about 0.99% have one here. Unless noted, the call rests on the fitted dose curve; in most records, active means well fitted curve in the direction sought with a large enough effect; inconclusive means small, poorly fitted or top-dose-only effect, or another doubt; inactive means no such curve, though single readings can be large; an effect the other way counts as inactive or inconclusive.

SMILES	TRPV1 ag	TRPV1 PAM	TRPML1 inh	TRHR enhancer-1	TRPML1 agonist	TRHR agonist-1	others
O=C1NC(=O)N(c2ccccc2F)C(=O)/C1=C/c1ccc(Sc2nc3ccccc3[nH]2)o1	14	-10	2	5	?	41*
CCOC(=O)c1cc(CC)sc1/N=C/C1C(=O)NC(=S)NC1=O	-2	?	0	33*	-1	0
COc1cc2nc(N3CCCN(C)CC3)nc(N(C)C3CCN(C)CC3)c2cc1OC	/	/	/	/	0	/
c1ccc(CCN2CCCCC2)cc1	/	/	/	/	0	/
CC(=O)OCC[N+](C)(C)C	?	-34	-1	-4	3	36*
O=P1(Oc2ccccc2)CC=CC(COCc2ccccc2)O1 (configuration not stated)	/	/	-11	/	0	/
CCOC(=O)C1CCCN(c2ccc([N+](=O)[O-])c3nonc23)C1 (configuration not stated)	105*	-10	-6	33*	89*	248*
CC1Cc2ccccc2CN1 (configuration not stated)	/	/	/	/	0	/
Cc1c(C(c2ccc(Cl)cc2Cl)c2c(O)c3ccccc3oc2=O)c(=O)n(-c2ccccc2)n1C (configuration not stated)	-4	82*	22	-3	1	0
CC(=O)NCC(N)C(=O)c1ccc(Cl)c(Cl)c1 (configuration not stated)	/	/	/	/	-1	/
COC(=O)C1=C(c2cccc(OCc3ccccc3)c2)C[C@@H]2CC[C@H]1N2C(=O)NCc1ccccc1C(F)(F)F	-7	9	2	34*	2	1
O=C1NC(=S)N(Cc2ccco2)C(=O)/C1=C\c1cccs1	-1	-7	/	51*	/	2
O=c1[nH]c(=S)n(-c2ccc(Cl)cc2)c(O)c1C=Nc1ccc(N2CCOCC2)cc1	4	3	-2	33*	12	13
O=C1/C(=C/c2ccc(N(CCCl)CCCl)cc2)Cc2ccccc21	/	/	/	/	73*	/
O=c1[nH]c(=O)n(C2CCCCC2)c(O)c1/C=C/C=Nc1ccccc1	?	9	-15	17	?	63*
CCN(CC)c1ccc(/C=C/[N+](=O)[O-])cc1	?	-6	1	0	71*	72*
N#CC1=C(N)Oc2c(c(=O)oc3ccccc23)C1c1ccncc1 (configuration not stated)	0	-3	14	9	1	0
COc1ccc2[nH]cc(CCNCc3cccnc3)c2c1	0	2	-2	6	0	0
O=C(CN1CCCC2CCCCC21)c1ccc(I)cc1 (configuration not stated)	/	/	/	/	-1	/
Cc1c(C(c2ccc(Br)cc2)c2c(O)c3ccccc3oc2=O)c(=O)n(-c2ccccc2)n1C (configuration not stated)	1	14	14	-5	1	0
Cc1cc(/C=C/c2cccc3sc(C)[n+](CCCCI)c23)ccc1N(CCCl)CCCl	/	/	/	/	14	/
COc1ccc(CCN)cc1O	/	/	0	/	-1	/
COc1ccc2[nH]cc(CCN=C(N)N)c2c1	-6	-1	26	36*	0	0
O=C1NC(=S)N(c2ccccc2)C(=O)/C1=C/c1ccco1	3	-23	-22	-6	0	1
Cc1ccc(C2=NCC(=O)N(CC(=O)N3CCCCC3)c3sc(C)c(C)c32)cc1	2	7	-1	30*	0	1
SMILES	TRPV1 ag	TRPV1 PAM	TRPML1 inh	TRHR enhancer-1	TRPML1 agonist	TRHR agonist-1	others
Cc1ccccc1-c1nc(CS(=O)CC(=O)N2CCC3(CC2)OCCO3)c(C)o1 (configuration not stated)	-3	9	0	42*	-1	-1	TRHR enhancer-2=-4;TRHR agonist-2=-1%
NCCc1ccc(S(N)(=O)=O)cc1	2	-3	5	40*	1	0
CCn1c(O)c(C=Nc2ccc(N3CCOCC3)cc2)c(=O)n(CC)c1=S	21	2	-3	7	?	32*
CN(C)c1nc(-c2ccccc2)[n+](C)s1	1	0	4	-1	0	0
Cc1ccc(-c2nc(N3CCOCC3)s[n+]2-c2ccccc2)cc1	-1	0	-1	31*	0	0
NCC(=O)c1ccc(Cl)c(Cl)c1	/	/	/	/	0	/
C/C=C1/C[C@@H](C)[C@@](C)(O)C(=O)OCC2=CCN3CC[C@@H](OC1=O)[C@@H]23	/	/	59	/	0	/
CCN1/C(=C\C=C\C2=[N+](CC)c3ccccc3C2(C)C)C(C)(C)c2ccccc21	?	8	6	5	1	124*
N#CC1=C(N)Oc2c(c(=O)sc3ccccc23)C1c1cccnc1 (configuration not stated)	-1	-1	44	35*	1	-1
C[C@H]1OC[C@@H](C[N+](C)(C)C)O1	28	-13	-7	-2	4	41*
OC(CN1CC=C(c2ccccc2)CC1)c1ccccc1 (configuration not stated)	3	1	9	35*	0	1
O=C(Oc1ccc([N+](=O)[O-])cc1)N1CCN(/[N+]([O-])=N/Oc2ccc([N+](=O)[O-])cc2[N+](=O)[O-])CC1	/	/	-26	/	1	/
CCOc1cccc(N2C(=O)/C(=C/c3ccco3)C(=O)NC2=S)c1	3	-5	32	34*	0	1
OC(COCc1ccc(Cl)cc1)CN1CC=C(c2ccccc2)CC1 (configuration not stated)	15	3	-2	10	1	-1
CC1CCCN(c2ccc(C(=O)N3CCC4(CC3)OCCO4)cc2[N+](=O)[O-])C1 (configuration not stated)	?	-9	-3	5	0	0
CC(=O)NCC(N)C(=O)c1ccc(C)cc1 (configuration not stated)	/	/	/	/	0	/
O=[N+]([O-])c1ccc(NC2CCCC2)c2ccncc12	4	12	3	35*	1	-1
O=[N+]([O-])c1ccc(NC2CCN(Cc3ccccc3)CC2)c2ccncc12	0	19	-3	3	-1	0
CCOC(=O)c1cc(CC)sc1/N=C/c1c(O)[nH]c(=S)[nH]c1=O	0	8	11	4	0	2
C[N+](C)(C)CCOC(=O)CBr	-1	0	1	5	0	0
